Rows were chosen to be rich in hits. Some 5.7% of all compounds tested hit in one or more screens of this group.
GRIN3A LBD mod: binders of NR3A ligand-binding domain, primary screen, biophysical, differential scanning fluorimetry, uHTS; Glutamate receptor ionotropic, NMDA 3A (GRIN3A) ligand-binding domain; NR3A LBD differential scanning fluorimetry, Tm shift; 0% = protein alone, 100% = glycine-bound protein; Tm shift relative to glycine control, % at 25 µM; 2.5% of 340,000 active;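 active = melting temperature shift of at least 10% of the positive control shift, at one fixed dose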
Myeloid diff 2: induction of myeloid progenitor differentiation, primary screen, cell-based, flow cytometry, MLPCN library; AID 624256, 2012; ER-HoxA9 myeloid progenitors, lysozyme-GFP differentiation; calls only at 10 µM; 1% of 360,000 active;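 active = normalized GFP-positive differentiation at or above the plate's own cutoff, the solvent-only control mean plus 3 SD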;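 note: cells exposed to compound for four days before flow analysis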
FAS-TE inh: FAS thioesterase domain inhibitors, primary screen, biochemical, fluorescence intensity, uHTS. Fatty acid synthase (Homo sapiens), P49327. 0.67% of 360,000 active. recombinant FAS-TE, OMFH fluorogenic substrate, fluorescence endpoint. inhibition, % at 15 µM;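 active = compounds whose normalised, plate-corrected inhibition of enzyme fluorescence in the single-dose primary screen is 50% or more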
MPTP inh: mitochondrial permeability transition pore inhibitors, primary screen, biochemical, isolated mouse mitochondria, absorbance | Ca2+ swelling absorbance, 30 min | inhibition, % at 10 µM | 1.4% of 360,000 active | AID 602449, 2012;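 active = inhibition of 50% or more, scaled per plate between neutral and stimulator controls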
rCAG binder: binders of r(CAG) RNA repeats, primary screen, biochemical, fluorescence | r(CAG) RNA repeat, TO-PRO-1 dye displacement fluorescence | inhibition, % at 3 µM | 1.3% of 370,000 active;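 active = inhibition above the plate cutoff, the mean of all test compounds on that plate plus 3 SD, cut at about 35% in these data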;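 note: higher means more dye released from RNA so lower well fluorescence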
Hits are given with their value; i = inactive; ? = inconclusive; nt = no result shown; + = active, no number.

SMILES	GRIN3A LBD mod	Myeloid diff 2	FAS-TE inh	MPTP inh	rCAG binder
O=CNc1cc(-c2ccccc2)cn2c(-c3ccc(F)c(Cl)c3)cnc12	nt	i	i	i	i
CCOC(=O)CCCCCC(=O)Nc1ccc2c(c1)C(=O)N([C@H](C)CO)C[C@@H](C)[C@@H](CN(C)S(=O)(=O)c1ccc(C)cc1)OCCCC[C@H](C)O2	nt	nt	nt	nt	i
NS(=O)(=O)c1ccc(NC(=O)/C=C/c2cccc(Cl)c2)cc1	28.1	i	i	i	i
Cc1nc(NC(=O)c2ccccc2)sc1C	i	i	i	i	i
Cc1ccc(Nc2nc(-c3ccc(F)cc3)cs2)nc1	i	i	i	i	i
OC(COCc1ccccc1)CN1CCCC1 (stereo not given)	10.5	i	i	i	i
CCOc1ccccc1NC(=O)CCC(=O)Nc1nnc(C2CCCCC2)s1	15	i	i	i	i
CCN1CCN(C2=CC3=CC(=C(C#N)C#N)CCC3CC2)CC1 (stereo not given)	i	+	i	i	nt
Cc1c(NC(=O)CSc2ccc(Cl)cc2)cccc1-c1nc2cc(Cl)ccc2o1	18	i	i	i	i
NS(=O)(=O)c1ccc(NC(=O)CSc2nnc(Cc3cccs3)n2-c2ccccc2)cc1	10.3	i	i	i	i
CCOc1ccc(NC(=O)CC2C(=O)N(c3ccc(OC)c(Cl)c3)C(=S)N2C2CC2)cc1 (stereo not given)	25	i	i	i	i
O=C(/C=C/Nc1ccc(Br)cn1)c1cccc(OC(F)F)c1	14	i	i	i	i
COc1ccc(C(=O)/C=C2\Sc3ccccc3N2C)cc1	i	i	i	i	i
CC(=O)Nc1cc(C(=O)N2CCc3ccccc3C2)ccc1Sc1ccc(F)cc1	i	i	i	i	i
O=C(NCCc1ccccc1Cl)[C@@H]1CCCN1C(=O)[C@@H](NC(=O)N1CCOCC1)c1ccccc1	nt	nt	nt	nt	i
O=C(CSc1nc(-c2ccccc2)nc2ccc(F)cc12)Nc1cccc(C(=O)O)c1	12	i	i	i	i
O=C(COc1ccc(Cl)cc1)NCc1nnc(SCC(=O)Nc2ccccc2F)o1	i	i	i	i	i
CS(=O)(=O)c1ccc(Cl)c(C(=O)NCC2CCCCC2)c1	i	i	i	i	i
O=c1cnnc(Nc2cccc(F)c2)[nH]1	i	+	i	i	i
CCCC(C)C(=O)NC1CCCCN(Cc2ccc(C)cc2)C1=O (stereo not given)	nt	nt	nt	nt	i
CCOc1ccc(Br)cc1S(=O)(=O)Nc1ccc(C(=O)OCC(=O)Nc2ccc(C#N)cc2)cc1	14	i	i	i	i
CCCCCCCCCC[N+](C)(C)CC/C=C1/c2ccccc2Sc2ccc(Cl)cc21	22.2	i	i	i	nt
CCOC(=O)N1CCN(C(=O)C[C@H]2C[C@@]3(C(=O)OC)C(=C[C@H](COCc4ccccc4)O[C@@H]3C)N(CCC3=CCCCC3)C2=O)CC1	nt	nt	nt	nt	i
Clc1ccc2c(NNc3ccccc3Cl)ccnc2c1	i	i	i	i	i
Cc1cccc(-c2cc(=O)c(C(=O)O)cn2-c2ccc(F)cc2F)c1	12.9	i	i	i	i
SMILES	GRIN3A LBD mod	Myeloid diff 2	FAS-TE inh	MPTP inh	rCAG binder
CC(=O)Nc1ccc(NC(=O)CSc2nnc(NC(=O)c3ccco3)s2)cc1	16	i	i	i	i
Clc1cccc(-c2csc(Nc3cccnc3)n2)c1	29	i	i	i	i
O=C(Nc1nnc(Cc2c[nH]c3ccccc23)s1)c1ccc(Cl)cc1Cl	26	+	i	i	i
O=[N+]([O-])c1cccc(/C=C/c2nc[nH]c2[N+](=O)[O-])c1	16	i	i	i	i
Cc1ccc2[nH]c(-c3ccccc3)cc(=O)c2c1	i	?	i	i	i
COC(=O)C1CN(Cc2ccc(OC)cc2)CCS(=O)(=O)N1Cc1ccc(Cl)cc1 (stereo not given)	nt	nt	nt	nt	i
CC(=O)Nc1cccc(OCCOc2cccc([N+](=O)[O-])c2)c1	i	i	i	i	i
CC(=O)C(Cc1cnc(Cl)s1)(Cc1cnc(Cl)s1)C(C)=O	i	i	i	i	i
Cc1ccccc1NC(=O)COC(=O)CC1CCCC1	i	i	i	i	i
Cc1nn(-c2ccccc2)c2nc(C(F)(F)F)[nH]c(=O)c12	i	i	i	i	i
Cc1ccccc1-c1nc(CS(=O)CC(=O)NCCc2ccc(Cl)cc2)c(C)o1 (stereo not given)	489	?	i	i	i
COc1cc(OC)cc(-c2sc3ccc(OC)cc3c2-c2ccc(OCCN3CCOCC3)cc2)c1	11	i	i	i	nt
CCOc1ccc(NS(=O)(=O)c2ccc(C(=O)NCC(c3ccco3)N3CCCCC3)cc2)cc1 (stereo not given)	nt	i	i	i	i
O=C(NCC1CCCCC1)c1csc([C@@H]2C[C@H](O)[C@@H](CO)O2)n1	nt	i	i	i	i
O=C(CCSc1ccc(Cl)cc1)N1CCN(c2ccc(O)cc2)CC1	i	+	i	i	i
Cc1cccc2cc3c(nc12)SC(=NCC1CCCO1)N(Cc1ccco1)C3 (stereo not given)	i	i	i	i	nt
O=c1cnnc(Nc2ccc(F)cc2)[nH]1	i	i	i	i	i
O=C(/C=C/c1ccccc1)NCCSCc1ccc(Cl)cc1	12	i	i	i	i
O=C(Nc1nnc(Cc2ccccc2F)s1)c1ccccc1Cl	i	i	i	i	i
COc1cccc(OCCSc2nnc3sc4ccccc4n23)c1	i	i	i	i	i
COc1ccc(N2CCN(S(=O)(=O)c3c(C)n(C)c(=O)n(C)c3=O)CC2)cc1	11	i	i	i	i
CCC(CC)C(=O)Nc1ccc(Nc2ccccc2)cc1	i	i	i	i	i
CCN(CC)S(=O)(=O)c1cc(C(=O)c2nccn2C)ccc1Cl	i	+	i	i	i
O=[N+]([O-])c1ccc(NN=Cc2ccccc2O)nc1	26	?	i	i	i
COc1cc(OC)cc(-c2c(Sc3ccccc3)c3cc(-c4ccc(SC)cc4)ccc3n2C)c1	nt	i	i	i	i
O=C(Nc1ccncc1)c1ccc(Br)cc1	i	i	i	i	i
CC(=O)Nc1ccc(NS(=O)(=O)c2ccc3[nH]c(=O)[nH]c3c2)cc1	i	+	i	i	i
COC[C@H]1CCCN1c1ccc2c(c1)OCCCN(C1CC1)S2(=O)=O	nt	nt	nt	nt	i
CCN=C1NC(c2ccc(C(F)(F)F)cc2)C(C(=O)OC)=C(C)N1Cc1ccccc1C(F)(F)F (stereo not given)	nt	nt	nt	nt	i
CC(C)(C)c1ccc(C(=O)NCCCNC(=O)c2ccco2)cc1	i	?	i	i	i
